Activity calls are given as the source filed them. How the source made its calls: active means hit-call score of the fitted dose curve at least 0.9, where 1 is the maximum; inactive means score below 0.9.
How the values were obtained:
[1] = APR_HepG2_CellCycleArrest_24hr: Apredica 24-hour HepG2 Assay for Cell Cycle Arrest (AID 2282905); conditions: imaging, actives raise or lower the signal;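 further: cell cycle arrest scored as ratio of 2N to 4N nuclear DNA content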
Procedure, shortened: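 HepG2 cells were exposed to compounds at 0.39–200 uM (ten concentrations, duplicate) in 0.5% v/v DMSO for 24 hr. After formaldehyde fixation and Triton permeabilization, Hoechst 33342-stained nuclei were imaged at 20x; DNA content was quantified, with bidirectional fitting against DMSO.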

[2] = APR_HepG2_NuclearSize_24hr: Apredica 24-hour HepG2 Assay for Nuclear Size (AID 2282907); conditions: high-content imaging, actives raise or lower the signal
Procedure, shortened: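 HepG2 human liver cells were exposed for 24 hr to compounds at 0.39–200 uM (ten concentrations, duplicate) in 0.5% v/v DMSO. They were then formaldehyde-fixed, Triton-permeabilized and Hoechst 33342-stained, and nuclear diameter was imaged at 20x. Bidirectional fits were made against DMSO.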

[3] = APR_HepG2_CellLoss_24hr: Apredica 24-hour HepG2 Assay for Cell Loss (AID 2282908); conditions: high-content imaging;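 on AC50: fit in both directions so a hit may be cell loss or gain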
Procedure, shortened: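 Compounds were tested at 0.39–200 uM in duplicate with 0.5% v/v DMSO final. Cells were then fixed in 3.7% formaldehyde, Hoechst 33342 nuclei were imaged at 20x by HCS, and cell number was fitted bidirectionally against DMSO.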

[4] = APR_HepG2_MicrotubuleCSK_24hr: Apredica 24-hour HepG2 Assay for Microtubule CSK Stabilty (AID 2282909); conditions: HepG2 microtubule cytoskeleton imaging, actives raise or lower the signal
Procedure, shortened: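 HepG2 cells exposed 24 h to compounds at 0.39–200 uM (duplicate, 0.5% v/v DMSO final), then fixed, permeabilized and immunostained for alpha-tubulin with Hoechst 33342. Cytoskeleton imaged at 20x; bidirectional fit versus DMSO baseline.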

[5] = APR_HepG2_MitoticArrest_24hr: Apredica 24-hour HepG2 Assay for Mitotic Arrest (AID 2282910); conditions: high-content imaging, actives raise or lower the signal
Procedure, shortened: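 Compounds are dosed onto HepG2 cells across ten concentrations up to 200 uM for 24 hr. Cells are then fixed in 3.7% formaldehyde, permeabilised, and labelled for phospho-histone H3 and nuclei; images are scored by cell cycle analysis and fitted bidirectionally relative to DMSO.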

[6] = APR_HepG2_MitoMembPot_24hr: Apredica 24-hour HepG2 Assay for Mitochondrial Membrane Potential (AID 2282911); conditions: imaging, actives raise or lower the signal
Procedure, shortened: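 HepG2 human liver cells were exposed 24 hr to compounds at 0.39–200 uM (final DMSO 0.5% v/v) in duplicate. MitoTracker Red CMXRos (250 nM, 30 min) was loaded before formaldehyde fixation; fluorescence was imaged by ArrayScan HCS and fitted bidirectionally versus DMSO.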

[7] = APR_HepG2_MitoMass_24hr: Apredica 24-hour HepG2 Assay for Mitochondrial Mass (AID 2282912); conditions: high-content imaging, actives raise or lower the signal
Procedure, shortened: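 Human HepG2 liver cells were exposed for 24 hr to compounds at 0.39–200 uM (duplicates, 0.5% v/v DMSO final). They were stained live with 250 nM MitoTracker Red CMXRos for 30 min, fixed in 3.7% formaldehyde, and imaged by HCS fluorescence; signals were fitted bidirectionally against DMSO.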

[8] = APR_HepG2_p53Act_24hr: Apredica 24-hour HepG2 Assay for p53 Activation (AID 2282913); conditions: high-content imaging, actives raise or lower the signal;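 further: p53 protein immunofluorescence averaged per cell in HepG2 with Hoechst nuclei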
Procedure, shortened: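 HepG2 cells exposed 24 hr to compounds at 0.39–200 uM (10 concentrations, duplicate), final DMSO 0.5% v/v. After formaldehyde fixation and Triton permeabilization, p53 was immunolabeled (sheep anti-p53, Cy5 secondary) with Hoechst 33342 nuclear counterstain, then imaged by high-content fluorescence microscopy.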

[9] = APR_HepG2_CellCycleArrest_72hr: Apredica 72-hour HepG2 Assay for Cell Cycle Arrest (AID 2282914); conditions: high-content imaging, actives raise or lower the signal
Procedure, shortened: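 HepG2 cells were exposed to compounds at 0.39–200 uM (0.5% v/v DMSO final, duplicates) for 72 hr, fixed in 3.7% formaldehyde, permeabilized and stained with Hoechst 33342. Nuclear DNA content was quantified by high-content imaging; gain or loss of signal was fitted bidirectionally against DMSO.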

[10] = APR_HepG2_CellLoss_72hr: Apredica 72-hour HepG2 Assay for Cell Loss (AID 2282915); conditions: high-content imaging
Procedure, shortened: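 Cell number comes from Hoechst 33342-labelled nuclei, imaged at 20x after 3.7% formaldehyde fixation. Dosing was 0.39–200 uM, ten concentrations in duplicate, 0.5% DMSO final, for 72 h. Bidirectional fit relative to DMSO baseline.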

Measured: AC50

C=CCCCCCCCCCCCC
active: [1] 69.9 µM | [3] 52.7 µM | [8] 99.4 µM | [10] 87.6 µM
inactive: [2] | [4] | [5] | [6] | [7] | [9]

Cc1cc(SC2=C(O)C[C@@](CCc3ccc(N)cc3)(C(C)C)OC2=O)c(C(C)(C)C)cc1CO
active: [6] 0.0797 µM
inactive: [1] | [2] | [3] | [4] | [5] | [7] | [8] | [9] | [10]

CC(=O)OCC(COC(C)=O)OC(C)=O
inactive: [1] | [2] | [3] | [4] | [5] | [6] | [7] | [9] | [10]

CCCCc1nc2cccnc2n1Cc1ccc(-c2ccccc2-c2nnn[nH]2)cc1
inactive: [1] | [5] | [9]
active: [2] 51 µM | [3] 32.6 µM | [4] 35.7 µM | [6] 23.1 µM | [7] 28.1 µM | [8] 31.1 µM | [10] 65.2 µM

O=C1OC(c2ccc(O)cc2)(c2ccc(O)cc2)c2ccccc21
active: [1] 81.1 µM | [3] 90.7 µM | [5] 61.4 µM | [7] 92.7 µM | [8] 51.8 µM | [9] 55.9 µM | [10] 102 µM
inactive: [2] | [4] | [6]

CCCCC(CC)COC(=O)CCCCCCCC(=O)OCC(CC)CCCC (centres undefined)
inactive: [1] | [2] | [3] | [4] | [5] | [6] | [7] | [8] | [9] | [10]

CCCC[C@H]1CN(CC2CCOCC2)C(=O)OC12CCN(C1(C)CCN(C(=O)c3c(C)ncnc3C)CC1)CC2
inactive: [1] | [2] | [3] | [4] | [5] | [6] | [7] | [8] | [9] | [10]

CCc1cc(C2=C(C(=O)O)N(c3ccccc3C(F)(F)F)S(=O)(=O)c3ccccc32)cc2c1OCO2
active: [10] 95.5 µM
inactive: [1] | [2] | [3] | [4] | [5] | [6] | [7] | [8] | [9]

CCCCCCCCCC[N+](C)(C)[O-]
active: [3] 109 µM | [10] 140 µM
inactive: [1] | [2] | [4] | [5] | [6] | [7] | [8] | [9]

O=C1O[C@H]([C@H](O)CO)C(O)=C1O
inactive: [1] | [2] | [3] | [4] | [5] | [6] | [7] | [8] | [9] | [10]

O=C(O)c1[nH]n(-c2ccc(S(=O)(=O)O)cc2)c(=O)c1N=Nc1ccc(S(=O)(=O)O)cc1
inactive: [1] | [2] | [3] | [4] | [5] | [6] | [7] | [8] | [9] | [10]

CN(C)CCCN(C)CCCN(C)C
inactive: [1] | [2] | [3] | [4] | [5] | [6] | [7] | [8] | [9] | [10]

CCOCCOCCO
inactive: [1] | [2] | [3] | [4] | [5] | [6] | [7] | [8] | [9] | [10]

O=[Si]=O
inactive: [1] | [2] | [3] | [4] | [5] | [6] | [7] | [8] | [9]
active: [10] 61.4 µM

O=C(O)CC(O)(CC(=O)O)C(=O)O
inactive: [1] | [2] | [3] | [4] | [5] | [6] | [7] | [8] | [9] | [10]

COC(=O)CCC(=O)OC
inactive: [1] | [2] | [3] | [4] | [5] | [6] | [7] | [8] | [9] | [10]

CCc1nc(N)nc(N)c1-c1ccc(Cl)cc1
inactive: [1] | [2] | [3] | [4] | [5] | [6] | [7] | [8]
active: [9] 100 µM | [10] 80.2 µM

COC(=O)CCCC(=O)OC
inactive: [1] | [2] | [3] | [4] | [5] | [6] | [7] | [8] | [9] | [10]

S=c1[nH]c2ccccc2s1
inactive: [1] | [2] | [3] | [4] | [5] | [7] | [8] | [9] | [10]
active: [6] 86.5 µM

NCCOCCOCCN
active: [1] 0.998 µM | [3] 92.3 µM | [4] 170 µM | [5] 14.3 µM | [6] 107 µM | [7] 45.3 µM | [8] 83.7 µM | [9] 18.6 µM | [10] 16.6 µM
inactive: [2]

Source: PubChem BioAssay (EPA / NIEHS)
